High-throughput results (PubChem)
Rows were chosen to be rich in hits. Some 6.8% of all compounds tested hit in one or more screens of this group.
Cy5 interf NS3h = counter-screen for HCV NS3 helicase inhibitors: fluorescence interference | Cy5-dT15 DNA with NS3h; actives lie on both sides; signal over control mean, under 1 quenches | fluorescence interference ratio at 100 µM | actives 6% (n = 16,000);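 active = compound fluorescence over control fluorescence at most 0.8, a quencher, or at least a set upper limit, an enhancer; inactive = ratio between 0.8 and the set upper limit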
NS3h inh CB = hepatitis C NS3 helicase inhibition, primary screen | NS3h Cy5-dT15 DNA binding, fluorescence polarization | inhibition, % at 100 µM | actives 1.6% (n = 16,000);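 active = inhibition above the average over every tested compound plus 3 SD, cut at about 40% in these data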
* hit, by the source's call.

SMILES	Cy5 interf NS3h	NS3h inh CB
COc1ccccc1C(=O)O/N=C1\CCCc2c1ccc(OC)c2[N+](=O)[O-]	0.741*	21.7
COc1ccc2oc(C(Cl)(Cl)Cl)cc(=O)c2c1	0.913	1.0
CCOC(=O)c1cnc2cc(-c3cccs3)[nH]n2c1=O	1.09	4.5
CCCCOC(=O)c1ccc(NC(C)=O)cc1	0.685*	11.4
CC(C)OC(=O)c1cnn2c(C(F)(F)F)cc(-c3ccc(F)cc3)nc12	0.942	10.3
COC(=O)c1ccccc1NC(=O)c1ccccc1NC(=O)c1ccc(OC)cc1	1.03	8.8
Cc1ccccc1-c1cc2nc(C)c(Cl)c(=O)n2[nH]1	1.03	-0.9
COc1cc([N+](=O)[O-])cc2c1N=C(c1ccc(Br)cc1)NO2	0.974	2.2
O=C(Nc1nc2ccc([N+](=O)[O-])cc2s1)c1cc(Cl)ccc1Cl	0.971	24.7
CC12CC3(C)CC(C)(C1)CC(C(=O)NN)(C2)C3	1.05	1.3
O=C(COc1ccccc1[N+](=O)[O-])Nc1ccc2oc(-c3cc(Br)ccc3Cl)nc2c1	1.2*	-18.5
CCC1(C(=O)OCC(=O)c2ccc(Br)cc2)CCCCC1	0.989	10.6
Cc1ccc(S(=O)(=O)OCP(=O)(c2ccccc2)c2ccccc2)cc1	0.767*	8.7
O=C(COc1cccc2ccccc12)NCc1cccnc1	0.739*	16.8
CCCOc1ccc(C(=O)Nc2ccc(O)c(-c3nc4cc(C)c(C)cc4o3)c2)cc1	0.988	14.2
COc1cc(/C=C/c2[nH]c(=O)[nH]c(=O)c2[N+](=O)[O-])cc(Br)c1OCc1ccccc1	1.08	12.6
CN(CCOC(=O)C(C)(c1ccccc1)c1ccccc1)C(C)(C)C	0.755*	5.9
CC(C)Oc1ccc(NC(=O)C23CC4CC(CC(C4)C2)C3)cc1	0.939	11.5
Cc1cccn2c(=O)c(/C=C3\SC(=S)N(CC4CCCO4)C3=O)c(NCCCn3ccnc3)nc12 (stereo unspecified)	1.1	9.1
Nc1nnnn1/N=C\c1ccc(C=O)cc1	0.711*	-9.4
CCN(CC)c1ccc(/C=N/NC(N)=O)cc1	1.06	4.6
CCOC(=O)C1CCN(C(=O)c2ccc(C#CC3(O)CCCCC3)cc2)CC1	1.1	9.6
Cc1cc(Br)cc(C)c1NC(=O)COc1ccccc1	1.01	19.9
CC(C)(C)CC(C)(C)NC(=O)c1ccc2nccnc2c1	0.609*	4.0
O=C(O/N=C(\c1ccc(Br)cc1)N1CCOCC1)c1ccccc1	0.887	5.1
SMILES	Cy5 interf NS3h	NS3h inh CB
O=S(=O)(c1cc(Cl)cc(Cl)c1O)c1cc(Cl)cc(Cl)c1O	0.504*	25.4
CCOc1ccccc1NC(=O)c1ccc([N+](=O)[O-])cc1	1.02	-7.3
Cc1ccc(-c2cc(NC(=O)c3ccc(F)cc3)n[nH]2)cc1	1.01	12.9
O=C(O)CCCN1C(=O)C(=O)C(=C(O)c2ccc(Cl)cc2)C1c1ccccc1 (stereo unspecified)	1.11	31.4
Cc1cc([N+](=O)[O-])ccc1-c1ccc(C(=O)NC(C)(C)C)o1	0.913	10.2
O=C1c2ccccc2C(=O)N1N1C(=O)c2cccc([N+](=O)[O-])c2C1=O	1.04	1.9
CCOc1ccc(NC(=O)c2ccc(C)c([N+](=O)[O-])c2)cc1	1.02	5.3
Cc1ccc(C2CC(C(F)(F)F)n3nc(C(=O)Nc4ccc(C(C)O)cc4)cc3N2)cc1 (stereo unspecified)	0.643*	7.7
CC(C)c1ccc(/C=C2\SC(=S)N(C3CCS(=O)(=O)C3)C2=O)cc1 (stereo unspecified)	0.949	-0.7
CCCCOC(=O)c1ccc(NC(=O)C2CC(C)=C(C)CC2C(=O)O)cc1 (stereo unspecified)	0.998	3.2
O=C(Nc1cccc(I)c1)c1cc2ccccc2oc1=O	0.963	7.9
COc1ccc(C=NN2CCN(Cc3ccc(C)cc3C)CC2)cc1Br	0.889	20.1
O=C1N/C(=N/N=C\c2cccc([N+](=O)[O-])c2)SC1Cc1cccc(Cl)c1Cl (stereo unspecified)	0.938	-11.5
O=C(c1ccc(Cl)cc1)N1CCN=C1c1ccccc1	0.643*	2.2
Nc1ccc[n+](CC(=O)c2ccccc2)c1	0.755*	-13.7
CC1=C(C(=O)OCCOC(C)C)C(c2ccc(N(C)C)cc2)C2=C(CCCC2=O)N1 (stereo unspecified)	1.01	5.8
CN(C)c1ccc(NC(=O)c2ccccc2F)cc1	0.987	7.7
C=CCc1c(C)nc2c(C)c(-c3ccc(C)cc3)[nH]n2c1=O	1.13	20.1
O=C(/C=C/c1ccc(/C=C/C(=O)c2cccc(N3C(=O)CCC3=O)c2)cc1)c1cccc(N2C(=O)CCC2=O)c1	0.963	12.9
Cc1cc(C)n(S(=O)(=O)c2ccc3c(c2)C(=O)c2cc(S(=O)(=O)n4nc(C)cc4C)ccc2-3)n1	0.64*	-57.2
COc1ccc(C2NC(c3ccc(OC)cc3)C(c3ccccc3)C(=O)C2c2ccccc2)cc1 (stereo unspecified)	0.716*	18.0
COc1ccc(C(=O)CSc2nc3ccccc3c(=O)[nH]2)cc1	1.06	0.7
C/C(=N/N=C1\NC(=O)C(CC(=O)Nc2ccc(Cl)cc2Cl)S1)c1ccc(F)cc1 (stereo unspecified)	1.22*	-17.3
Cc1cc(C=O)c(C)n1-c1cccc([N+](=O)[O-])c1	1.01	10.0
Cc1cccn2c(=O)c(/C=C3\SC(=S)N(C(C)c4ccccc4)C3=O)c(NCCc3ccccc3)nc12 (stereo unspecified)	0.995	12.4
SMILES	Cy5 interf NS3h	NS3h inh CB
CC1=C(C(=O)OC2CCCC2C)C(c2ccccc2)NC(=O)N1 (stereo unspecified)	0.964	9.4
Cc1ccc(/C=C2/SC(=S)NC2=O)s1	0.788*	13.2
C=CCc1c(C)nc2cc(-c3ccc(C)cc3)[nH]n2c1=O	1.22*	62.5*
O=C(Cc1ccccc1)Nc1ccc(-c2nc3ccccc3s2)c(O)c1	1.23*	3.9
COc1ccc(C(=O)Nc2ccc(N3CCN(C(C)=O)CC3)cc2)cc1	1.08	10.0
COc1ccc(CO/N=C(\N)c2nonc2N)cc1[N+](=O)[O-]	0.956	0.0
CCN(CC)CCN1C(=O)C(O)=C(C(=O)/C=C/c2ccccc2)C1c1ccc(Br)cc1 (stereo unspecified)	1.11	8.2
Cc1ccc(-c2nnc(Nc3ccc4c(c3)nc(C)n4C)c3ccccc23)cc1	0.708*	5.1
O=C(Nc1ccc(Cl)cn1)c1ccc(-c2ccc([N+](=O)[O-])cc2)o1	0.824	-15.8
COC(=O)c1ccc(CSc2nc3ccccc3[nH]2)cc1	1.02	4.7
CCC(=O)Nc1ccc(NC(=O)c2ccc(Br)o2)cc1	1.02	-2.8
O=C(NC(c1ccccc1)c1ccccc1)C1CC1c1ccccc1 (stereo unspecified)	0.683*	14.2
Cc1ccc2ccc(S(=O)(=O)n3nc(C)cc3C)cc2c1	1.01	6.7
Cc1ccc(C(=O)Oc2cccc(C3C4=C(CC(C)(C)CC4=O)NC4=C3C(=O)c3ccccc34)c2)cc1 (stereo unspecified)	0.966	8.7
COC(=O)c1cc(-c2ccc(/C=C(\C#N)c3nc4ccccc4[nH]3)o2)ccc1Cl	1.03	3.5
CCOc1cc(C(=S)N2CCOCC2)ccc1OS(=O)(=O)c1ccc(C)cc1	0.883	11.1
CC(=O)Nc1ccc(S(=O)(=O)NNC(=O)c2ccccc2Cl)cc1	0.746*	15.0
CCCCCOC(=O)COc1ccc(S(=O)(=O)c2ccc(OCC(=O)OCCCCC)cc2)cc1	0.955	3.5
COc1ccc(S(=O)(=O)Nc2ccc(Br)cc2C)cc1	1.08	17.5
COc1ccc2c(c1[N+](=O)[O-])CCC/C2=N\OC(=O)c1ccccc1SC	0.629*	3.1
Cc1ccc2nc(/C(C#N)=C/c3ccc(-c4ccc(Cl)cc4)o3)[nH]c2c1	0.771*	-50.7
C=CCc1ccccc1OCCOc1ccc(/C=C2/SC(=S)N(C)C2=O)cc1	0.994	-2.5
COc1cc(/C=C2/SC(=S)N(C)C2=O)cc(Cl)c1OCc1ccccc1Cl	0.965	-7.2
O=C(Nc1ccc2oc(-c3cccnc3)nc2c1)c1ccncc1	1.1	1.9
COc1ccc(C2C(=C(O)c3ccc(Cl)cc3)C(=O)C(=O)N2CCCC(=O)O)cc1 (stereo unspecified)	0.149*	-43.6
